Reference: PubChem BioAssay (Tox21)
Records with an inconclusive call do not appear. Activity calls are given as the source filed them. The call rests on the fitted dose curve; in most records, active means well fitted activation curve with a large enough effect in the repeat runs; inconclusive means weak or mixed curves, or effect the other way; inactive means no such curve, though single readings can be large or run the other way.

Assay: qHTS assay to identify small molecule agonists of the retinoic acid receptor (RAR) signaling pathway (AID 1159553)
Conditions: C3RL4 RARE luciferase reporter, agonist, 6 h; series mostly up to 73.3 µM; activation: at the top concentration
From the text: National Center for Advancing Translational Sciences [NCATS] NIH Chemical Genomics Center [NCGC] U.S. Environmental Protection Agency [EPA] National Institutes of Environmental Health Sciences [NIEHS] National Toxicology Program [NTP] Assay overview: All-trans Retinoic acid (atRA) is the potent natural metabolite of retinol and plays an important role in normal embryonic development and maintenance of cellular phenotype in adult animals. atRA is the activating ligand for the retinoic acid receptors (RARs) which form heterodimers with retinoid X receptors (RXRs) on the retinoic acid response element (RARE). Through activation of the RAR/RXRs nuclear receptors, atRA regulates the transcription of a large number of protein-coding genes and regulatory RNAs. Intracellular levels of atRA are controlled by the retinol signaling pathway (RSP) that regulates the biosynthesis and catabolism of atRA to maintain physiological levels. Chemicals that interfere with the RSP can cause abnormal intracellular levels of atRA and therefore are potential developmental toxicants. To assess compounds for the potential adverse effect on embryonic development through interfering with retinol signaling, a cell-based RARE luciferase reporter gene assay was used. C3RL4 cell line (OARSA/CFSAN/FDA, Laurel, MD) was used to screen Tox21 10K compound library for identifying activators of the RSP.
Assay Protocol Summary: C3RL4 cells were seeded at 1,000/well in 5 uL of assay medium into white solid 1,536-well tissue culture plates (Greiner Bio-One North America Inc. Monroe, NC) using a Multidrop Combi (Thermo Scientific, Waltham, MA) dispenser. After incubation at 37 C and 5% CO2 for an overnight, 23 nL of compounds dissolved in DMSO, positive control or DMSO only were transferred by a Pintool station (Kalypsys, San Diego, CA). After 6 hr incubation at 37 C and 5% CO2, 5 uL of Amplite Luciferase reagent (AAT Bioquest Inc. Sunnyvale, CA) was added to each assay plate using a Flying Reagent Dispenser (FRD) (Aurora Discovery, San Diego, CA). Luminescence was quantified on a ViewLux plate reader (PerkinElmer, Waltham, MA) after 30 min incubation at room temperature.
On the % scale 0 is the no-effect control and ±100 the full control effect; potency means the concentration at half of the fitted maximal effect.

Structure (SMILES) | activation | Potency
O=C(O)/C=C/c1ccc(O)c(O)c1 | 2.64% [at 94.8 µM] (inactive) | 
CCCC(=O)OC(=O)CCC | 0.107% [at 94.8 µM] (inactive) | 
C=C(C)c1ccccc1 | 0.865% (inactive) | 
CC(C)(O)CCc1ccccc1 | 5.1% (inactive) | 
CC(C)c1ccc(C(=O)N=C(N)N)cc1S(C)(=O)=O | -2.93% (inactive) | 
Cc1ccc(S(=O)(=O)NC(=O)NC2CCCCC2)cc1 | 0.226% (inactive) | 
COc1cc(NC(C)CCCN)c2ncccc2c1 (stereo not given) | -10.1% (inactive) | 
O=C(O)CO | -0.978% (inactive) | 
COc1ccc(-n2nc(C(F)F)cc2-c2ccc(S(C)=O)cc2)cc1 (stereo not given) | 0.577% (inactive) | 
CSSc1ccoc1C |  | 0.0431 µM (active)
COc1ccc(C2C(=O)c3ccccc3C2=O)cc1 | 7.39% (inactive) | 
N[C@@H](Cc1cc(I)c(O)c(I)c1)C(=O)O | 0.137% (inactive) | 
CNc1c2c(nn1C)CCCC2 | -2.97% (inactive) | 
O=C(/C=C/c1ccc([N+](=O)[O-])cc1)c1ccccc1 |  | 30.7 µM (active)
Cc1ccccc1S(N)(=O)=O | -0.127% (inactive) | 
CC(C)(C)C(O)/C=C/c1ccc2c(c1)OCO2 (stereo not given) |  | 29.8 µM (active)
CCN(CC)C(=O)N1CCN(C)CC1 | 1.04% (inactive) | 
CC(=O)OCCC1CCCCC1 | -1.09% (inactive) | 
Cc1cn([C@H]2C[C@H](F)[C@@H](CO)O2)c(=O)[nH]c1=O | -0.85% (inactive) | 
CCC(C)(C)C(=O)O | 0.802% (inactive) | 

Structure (SMILES) | activation | Potency
O=C1[C@@H]2[C@H]3CC[C@H](C3)[C@@H]2C(=O)N1CCCCN1CCN(c2ncccn2)CC1 | 1.2% (inactive) | 
O=C(O)c1cccc(Oc2ccccc2)c1 | 0.645% (inactive) | 
Cc1cc(CCCOc2c(C)cc(-c3noc(C(F)(F)F)n3)cc2C)on1 | 3.18% (inactive) | 
Nc1nc2ccc(OC(F)(F)F)cc2s1 |  | 9.44 µM (active)
CC(C)(C)NCC(O)COc1cccc2c1C[C@H](O)[C@H](O)C2 (stereo not given in full) | 0.815% (inactive) | 
CCCCCCCCCCCCCCN(C)C | -1.23% [at 34.3 µM] (inactive) | 
CCCCC(CC)COS(=O)(=O)O (stereo not given) | 1.81% (inactive) | 
O=C1OC[C@H](Cc2cccc(O)c2)[C@H]1Cc1cccc(O)c1 | -0.601% [at 34.3 µM] (inactive) | 
CCC1CCC(CCC(=O)O)C1 (stereo not given) | 3.41% [at 94.8 µM] (inactive) | 
CC[C@H]1OC(=O)[C@H](C)[C@@H](O[C@H]2C[C@@](C)(OC)[C@@H](O)[C@H](C)O2)[C@H](C)[C@@H](O[C@@H]2O[C@H](C)C[C@H](N(C)C)[C@H]2O)[C@](C)(O)C[C@@H](C)CN(C)[C@H](C)[C@@H](O)[C@]1(C)O | -5.38% (inactive) | 
CCCCCCCC(=O)OCCCCCC | 1.89% (inactive) | 
CC(C)C1CCC(C(=O)N[C@H](Cc2ccccc2)C(=O)O)CC1 (stereo not given in full) | -8.04% (inactive) | 
CCCCCCCCCCCCCOC(=O)CCSCCC(=O)OCCCCCCCCCCCCC | -1.59% [at 34.3 µM] (inactive) | 
O=P(O)(O)Oc1ccccc1 | 0.597% (inactive) | 
CC(=O)OCC1=C(C(=O)O)N2C(=O)[C@@H](NC(=O)CSc3ccncc3)[C@H]2SC1 | 0.57% (inactive) | 
CC(C)CC(O)CC(C)C | -1.34% (inactive) | 
CCCCCCCCCCCCCC(=O)OCC(O)CO (stereo not given) | -0.188% (inactive) | 
CC(C)(C(=O)c1cccnc1)c1cccnc1 | -0.11% (inactive) | 
O=C(NC(Cc1cc(=O)[nH]c2ccccc12)C(=O)O)c1ccc(Cl)cc1 (stereo not given) | 0.302% (inactive) | 
CCNc1nc(N)nc(Cl)n1 | -0.697% (inactive) | 
